Several values for one entry are separate records, joined by “and”; a condition that tells them apart may be missing. Identical values can stand only once. ± gives the standard deviation of the averaged measurements.
Experiments:
Settings in all cases: concentration: 10 µM; 24 h
[1] = test system: HCC1569; assay: cell number relative to DMSO (% of DMSO); higher = more cells (less growth inhibition / toxicity)
In short: (§1)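 Using 384-well plates with 800 cells per well in RPMI plus 10% FBS, HCC1569 and TDF cells were exposed to compounds at 10 µM, in triplicate, for 24 h at 37 °C. Imaging of six fields per well at ×10 followed H1.0 and DAPI staining. The reported quantity, H1.0 nuclear intensity or cell number, is a median of replicates given as percent of the plate control, and HCC1569 values were smoothed for positional effects.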

[2] = test system: TDF; assay: as above
In short: as §1

[3] = test system: TDF; assay: H1.0 immunofluorescence intensity relative to DMSO (% of DMSO); higher = stronger H1.0 induction, active = 120 or more
In short: as §1

[4] = test system: HCC1569; assay: H1.0 immunofluorescence intensity relative to DMSO (% of DMSO); higher = stronger H1.0 induction, active = 140 or more
In short: as §1
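For H1.0 immunofluorescence intensity relative to DMSO in this document: TDF is a line of transformed human dermal fibroblasts of mesenchymal origin.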
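For cell number relative to DMSO in this document: TDF denotes transformed human dermal fibroblasts of mesenchymal origin.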

SMILES	cell number [1]	cell number [2]	H1.0 immunofluorescence intensity [3]	H1.0 immunofluorescence intensity [4]
COC(=O)C1C(O)CCC2CN3CCc4c([nH]c5ccccc45)C3CC21.Cl (stereo unspecified) [Rauwolscine hydrochloride]	99.9	117	87 (inactive)	103 (inactive)
O=C(Nc1ccc(S(=O)(=O)Nc2nccs2)cc1)C(c1ccccc1)c1ccccc1	93.6	105	86 (inactive)	108 (inactive)
CCN(CC)C(=O)c1ccc(O)c(OC)c1 [Vanillic acid diethylamide]	101	103	94.3 (inactive)	99.6 (inactive)
CC(=O)CC/C=C(\C)CC/C=C(\C)CC/C=C(\C)CCC=C(C)C	100	96.2	104 (inactive)	105 (inactive)
CCCCCC=CCC=CCC=CCCCCCCC(=O)O [8(Z), 11(Z), 14(Z)-Eicosatrienoic Acid]	97.9	101	97.9 (inactive)	98.7 (inactive)
CCC(C)SSc1ncc[nH]1 (stereo unspecified) [2-(sec-butyldisulfanyl)-1H-imidazole]	83.7	105	87.7 (inactive)	107 (inactive)
O=C(CCCN1CCC(O)(c2ccc(Cl)cc2)CC1)c1ccc(F)cc1 [Haloperidol]	91 ± 7.7	92.6 ± 3.7	101 (inactive)	117 (inactive)
C=CCc1ccc(O)c(OC)c1 [Eugenol]	103	114	89.5 (inactive)	95.1 (inactive)
CC(C)(S)[C@H](N)C(=O)O [L-Penicillamine]	100	102	98.5 (inactive)	90.8 (inactive)
Cc1ccc(-c2nn(C(C)(C)C)c3ncnc(N)c23)cc1	69.8	109	94.8 (inactive)	188 (active)
Cn1c(=O)c2[nH]cnc2n(C)c1=O [Theophylline]	100	95.5	97 (inactive)	103 (inactive)
CC(=O)O.NC(N)=NN=Cc1c(Cl)cccc1Cl [Guanabenz acetate]	104	98	106 (inactive)	97.8 (inactive)
Cc1cc(N)c2ccccc2[n+]1CCCCCCCCCCCCCC[n+]1c(C)cc(N)c2ccccc21.[I-].[I-] [Dequalinium analog, C-14 linker]	101	102	95.7 (inactive)	100 (inactive)
COc1ccc(CC[C@H]2CCC[C@@H](CCc3ccc(OC)cc3)N2C[C@@H](O)CO)cc1.Cl	101	103	93.3 (inactive)	92.7 (inactive)
Cc1cnc(-c2cc(N3CCN(C(=O)CCS(C)(=O)=O)CC3)ncc2Cl)c(C)c1.Cl	103	103	83.9 (inactive)	104 (inactive)
NCCS(=O)O [Hypotaurine]	106	106	96.6 (inactive)	88.6 (inactive)
CNC(=O)C1OC(n2cnc3c(N)ncnc32)C(O)C1O (stereo unspecified) [5'-N-Methyl carboxamidoadenosine]	110	110	104 (inactive)	98.9 (inactive)
COC(=O)C1=C(C)NC(C)=C(C(=O)OC)C1c1ccccc1[N+](=O)[O-] [Nifedipine]	99.06 ± 0.47	102 ± 7	94.7 (inactive)	104 (inactive)
Cn1cc(C=C2C(=O)Nc3cccnc32)c2ccccc21	89.7 and 101	104 and 96	96 (inactive) and 95.3 (inactive)	161 (active) and 98.5 (inactive)
O=C(Nc1ccc(Cl)cc1)Nc1cccc(-c2cccc(N3CCCC3)n2)c1	96	87.5	98.6 (inactive)	114 (inactive)
Cl.Cn1ccc2cc3c(cc21)CCN3C(=O)Nc1cccnc1	101	112	87.9 (inactive)	100 (inactive)
CCCC(CCC)C(=O)[O-].[Na+] [Valproic acid sodium]	108	119	95 (inactive)	99.9 (inactive)
COc1cccc(OC)c1OCCNCC1COc2ccccc2O1.Cl (stereo unspecified) [WB-4101 hydrochloride]	102	101	93.7 (inactive)	93.3 (inactive)
Br.CN(C)CCCC1(c2ccc(F)cc2)OCc2cc(C#N)ccc21 (stereo unspecified) [Citalopram hydrobromide]	101	103	96 (inactive)	92.5 (inactive)
